Active and inactive are the calls of the source. The calls were made as follows: active = hit-call score of the fitted dose curve at least 0.9, where 1 is the maximum; inactive = score below 0.9.
Assay: CEETOX_H295R_CORTISOL: CeeTox H295R High-throughput Steroidogenesis Assay for Cortisol (AID 2283438);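 also: cortisol secreted into medium quantified by LC-MS/MS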
Conditions: actives raise or lower the signal
Protocol: CEETOX_H295R is a cell-based, multiplexed-readout assay that uses H295R, a human adrenal gland cell line, with measurements taken at 48 hours after chemical dosing in a 96-well plate.CEETOX_H295R_CORTISOL is one of 23 assay component(s) measured or calculated from the CEETOX_H295R assay. It is designed to make measurements of hormone induction, a form of inducible reporter, as detected with absorbance signals by HPLC-MS-MS technology.Data from the assay component CEETOX_H295R_CORTISOL was analyzed into 1 assay endpoint. This assay endpoint, CEETOX_H295R_CORTISOL, was analyzed with bidirectional fitting relative to DMSO as the negative control and baseline of activity. Using a type of inducible reporter, gain or loss-of-signal activity using HPLC-MS-MS was used to understand synthesis of Cortisol in H295R cell line at 48hr of chemical exposure. To generalize the intended target to other relatable targets, this assay endpoint is annotated to the steroid hormone intended target family, where the subfamily is glucocorticoids.
Cell culture and media preparation procedures were conducted in accordance with OECD Test No. 456 guidelines, with minor modifications. H295R cells (ATCC CRL-2128) were expanded for 5 passages and frozen in batches in liquid nitrogen. Prior to the steroidogenesis assay, H295R cells were thawed and passed at least 4 times. The maximum passage was 10. Cells were maintained in a 1:1 mixture of DMEM/F12 supplemented with 5ml/L ITS+ Premix (BD Bioscience) and 12.5 ml/L Nu-Serum (BD Bioscience). After seeding cells into 96-well plates at 50-60% confluency, cells were allowed to adhere overnight. Prior to chemical testing, culture medium was replaced with 175 uL medium containing 10 uM forskolin to stimulate steroidogenesis for 48 hours. Following prestimulation, forskolin medium was replaced with medium containing test chemical solubilized in DMSO (ensuring a final concentration of 0.1% DMSO). Test chemicals were incubated for 48 hours, then the medium was removed and split into 2 vials containing approximately 75uL each, and stored at -80 C prior to hormone analysis. For steroid quantification, media samples were shipped to OpAns, LLC (Durham, NC) on dry ice, and samples were thawed to room temperature prior to liquid-liquid extraction. Steroid hormones were extracted from media samples using methyl tertbutyl ether (MTBE). An extra derivatization with dansyl chloride was included for estrogen (estrone and estradiol) detection only. Steroid hormones were separated by HPLC, eluted using a reverse phase C18 gradient with electrospray positive ionization, followed by quantification by tandem mass spectrometry (MS/MS). Data were acquired on a MassHunter Workstation Acquisition version B03.01 (Agilent Technologies, Inc.) and processed using MassHunter Quantitative Analysis for QQQ. Accuracy was determined for each hormone analyte from 3 standards to determine upper and lower limits of quantification (ULOQ and LLOQ, respectively) using a 7-point standard curve. Precision and accuracy of the extraction and quantification methods were calculated as the percent relative standard deviation (%RSD) of the spiked standards and percent spiked standard recovered, respectively. The goal was to achieve 100% accuracy (i.e., recover all spiked-in standard at quantification with minimal loss during run time) and good precision (i.e., have %RSD <15% to ensure reproducibility). Test medium was removed following chemical exposure, and cell viability was evaluated in the same wells by MTT. MTT procedures were as follows: after removal of test medium, 500 uL of 0.5 mg/ml of 3-[4,5-dimethylthiazol-2-y]2,5-diphenyltetrazoliumbromide solution was added to the cells. Following a 4-hour incubation at 37 C and 5% CO2 to allow formazan-crystal formation, the MTT solution was removed and blue formazan salt crystals were solubilized using 500uL anhydrous isopropanol with shaking for 20 minutes. […]

Compound | AC50 | outcome
Nc1ccc(-c2ccc(N)cc2)cc1 | 65.8 µM (active) | 
CC1=C2C[C@H]3[C@@H](CC=C4C[C@@H](O)CC[C@@]43C)[C@@H]2CC[C@]12O[C@@H]1C[C@H](C)CN[C@H]1[C@H]2C |  | inactive
CCOCCOC(C)=O |  | inactive
CCSC(=O)N(CC)C1CCCCC1 |  | inactive
ClC1=C(Cl)[C@]2(Cl)[C@@H]3[C@H]4C[C@H]([C@@H]5O[C@H]45)[C@@H]3[C@@]1(Cl)C2(Cl)Cl | 5.13 µM (active) | 
Cc1ccc(O)c(C)c1 |  | inactive
Clc1ccc(C(c2ccccc2Cl)C(Cl)(Cl)Cl)cc1 (configuration not stated) |  | inactive
NS(=O)(=O)C(F)(F)C(F)(F)C(F)(F)C(F)(F)C(F)(F)C(F)(F)C(F)(F)C(F)(F)F |  | inactive
CCC(=O)O[C@H]1CC[C@H]2[C@@H]3CCC4=CC(=O)CC[C@]4(C)[C@H]3CC[C@]12C | 30.7 µM (active) | 
C=CC(N)=O |  | inactive
Cc1cc(O)ccc1Cl |  | inactive
c1cc2ccc3cccc4ccc(c1)c2c34 |  | inactive
Oc1ccc(Cl)cc1Cl |  | inactive
Cc1cccc(C)c1N |  | inactive
CC#Cc1cc(C)nc(Nc2ccccc2)n1 |  | inactive
C[C@]12CCC(=O)C=C1CC[C@@H]1[C@@H]2CC[C@@]2(C)[C@H]1CC[C@]2(C)O | 7.76 µM (active) | 
O=C(NC(=O)c1c(F)cccc1F)Nc1cc(Cl)c(OC(F)(F)C(F)F)c(Cl)c1 |  | inactive

— PubChem BioAssay (EPA / NIEHS)
